In PubChem BioAssay (NCATS):
Records with an inconclusive call do not appear. Calls of active or inactive are those of the source. Calls come from the whole dose curve; as a rule, active = well fitted curve in the direction sought with a large enough effect; inconclusive = small, poorly fitted or top-dose-only effect, or another doubt; inactive = no such curve, though single readings can be large; an effect the other way counts as inactive or inconclusive.

Tests used:
HaCat [1] = assay: Cytotoxic Profiling of Annotated Libraries Using Quantitative High-Throughput Screening (AID 1296008); conditions: Five cell lines viability, CellTiter-Glo ATP luminescence, 48-72 h; max response: stronger effect = lower value; note: nearly all actives have a fitted effect of over 60% in size; for max response: % is set by controls: 0 for no effect and ±100 for the full control effect
Outline: (§1)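 Compounds were pin-transferred onto cells and incubated 48 or 72 hr at 37 degree Celsius, 95% humidity. CellTiter-Glo was added, plates sat 10 min at room temperature, then ATP-coupled luminescence was imaged as the viability read-out.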

KB-3-1 = assay: as above; conditions: Five cell lines viability, CellTiter-Glo ATP luminescence, 48-72 h; max response: stronger effect = lower value
Outline: as §1

NIH3T3 = assay: as above; conditions: Five cell lines viability, CellTiter-Glo ATP luminescence, 48-72 h; max response: stronger effect = lower value
Outline: as §1

HACAT [2] = assay: qHTS assay to identify novel small-molecules to repurpose for Merkel cell carcinoma treatment (AID 1296009); conditions: MCC and control cell lines, CellTiter-Glo viability, 72 h; series mostly up to 44.8 µM; note: nearly all actives have a fitted effect of over 60% in size
Outline: (§2)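 qHTS format: cells treated with library compounds in DMSO across 8 (NPC) or 11 (MIPE) concentrations. Readout after 72 hr at 37 degree celsius was CellTiter-Glo luminescence.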

C33A = assay: Primary qHTS to identify gynecologic anti-cancer compounds using libraries of approved drugs and bioactive compounds (AID 1345084); conditions: Gynecologic cancer cell panel viability, ATPlite luminescence, 48 h; series mostly up to 57.5 µM; note: % is set by controls: 0 for no effect and ±100 for the full control effect; nearly all actives have a fitted effect of over 55% in size
Outline: (§3)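 48 h compound exposure at 37 C, 5% CO2; five-point qHTS. ATPlite luminescence readout of cell ATP.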

CAOV3 = assay: as above; conditions: Gynecologic cancer cell panel viability, ATPlite luminescence, 48 h; series mostly up to 57.5 µM
Outline: as §3

CASKI = assay: as above; conditions: Gynecologic cancer cell panel viability, ATPlite luminescence, 48 h; series mostly up to 57.5 µM
Outline: as §3

Es-2 = assay: as above; conditions: Gynecologic cancer cell panel viability, ATPlite luminescence, 48 h; series mostly up to 57.5 µM
Outline: as §3

HeLa = assay: as above; conditions: Gynecologic cancer cell panel viability, ATPlite luminescence, 48 h; series mostly up to 57.5 µM
Outline: as §3

JEG-3 = assay: as above; conditions: Gynecologic cancer cell panel viability, ATPlite luminescence, 48 h; series mostly up to 57.5 µM
Outline: as §3

OV90 = assay: as above; conditions: Gynecologic cancer cell panel viability, ATPlite luminescence, 48 h; series mostly up to 57.5 µM
Outline: as §3

Hek293T [3] = assay: as above; conditions: Gynecologic cancer cell panel viability, ATPlite luminescence, 48 h, control line for the selectivity index; series mostly up to 57.5 µM
Outline: as §3

HEK293T [4] = assay: qHTS assay to identify novel small-molecules to repurpose for Merkel cell carcinoma treatment (AID 1296009); conditions: MCC and control cell lines, CellTiter-Glo viability, 72 h; at 44.8 µM (top of the series) unless noted; note: nearly all actives have a fitted effect of over 60% in size
Outline: as §2

COc1c(/C=C/C(C)(C)O)ccc2c1C(=O)OCc1cc(C)cc(O)c1O2
inactive: outcome (HaCat [1]) | max response (KB-3-1) -23.3% | max response (NIH3T3) 2.57% | Potency (HACAT [2]) | Potency (C33A) | Potency (CAOV3) | Potency (CASKI) | Potency (Es-2) | Potency (HeLa) | Potency (JEG-3) | Potency (OV90)

C=C1CCC[C@]2(C)CC[C@@H](C(=C)C(=O)O)[C@H](O)[C@@H]12
inactive: outcome (HaCat [1]) | max response (KB-3-1) 1.72% | max response (NIH3T3) -0.289% | Potency (HACAT [2]) | Potency (C33A) | Potency (CASKI) | Potency (Es-2) | Potency (HeLa) | Potency (Hek293T [3]) | Potency (JEG-3) | Potency (OV90)

CC1(C)CC[C@]2(C(=O)O[C@@H]3O[C@H](CO)[C@@H](O)[C@H](O)[C@H]3O)CC[C@]3(C)C(=CCC4[C@@]5(C)CC[C@H](O[C@@H]6O[C@H](C(=O)O)[C@@H](O)[C@H](O)[C@H]6O)[C@@](C)(CO)C5CC[C@]43C)C2C1 (some centres not stated)
inactive: outcome (HaCat [1]) | max response (KB-3-1) -0.849% | max response (NIH3T3) -2.22% | outcome (HACAT [2]) inactive [at 9.27 µM] | activity change, negative = cytotoxicity (C33A) 9.39% [at 11.6 µM] | activity change, negative = cytotoxicity (CASKI) 1.03% [at 11.6 µM] | activity change, negative = cytotoxicity (Es-2) 1.13% [at 11.6 µM] | activity change, negative = cytotoxicity (HeLa) -10.8% [at 11.6 µM] | activity change, negative = cytotoxicity (Hek293T [3]) 5.9% [at 11.6 µM] | activity change, negative = cytotoxicity (JEG-3) -2.45% [at 11.6 µM] | activity change, negative = cytotoxicity (OV90) 8.98% [at 11.6 µM]

CS(=O)(=O)c1ccc(-c2nnc(/C=C/c3nnc(-c4ccc(C#N)cc4)o3)n2-c2ccccc2Cl)nc1
inactive: outcome (HaCat [1]) | max response (KB-3-1) 2.94% | max response (NIH3T3) -6.1% | Potency (HACAT [2]) | Potency (C33A) | Potency (CAOV3) | Potency (CASKI) | Potency (Es-2) | Potency (HeLa) | Potency (JEG-3) | Potency (OV90)

COc1cc(C(=O)OC[C@H]2O[C@@H](Oc3ccccc3/C=C/C(=O)O)[C@H](O)[C@@H](O)[C@@H]2O)cc(OC)c1OC
inactive: outcome (HaCat [1]) | max response (KB-3-1) 5.09% | max response (NIH3T3) 0.074% | Potency (HACAT [2]) | Potency (C33A) | Potency (CASKI) | Potency (Es-2) | Potency (HeLa) | Potency (Hek293T [3]) | Potency (JEG-3) | Potency (OV90)

COc1ccc(-c2cnc3ccc(NCc4ccc(S(N)(=O)=O)cc4)nn23)cc1OC
inactive: outcome (HaCat [1]) | max response (KB-3-1) -8.36% | max response (NIH3T3) -14% | Potency (HACAT [2]) | Potency (C33A) | Potency (CAOV3) | Potency (Es-2) | Potency (HeLa) | Potency (Hek293T [3]) | Potency (JEG-3)

CC(C)S(=O)(=O)N[C@H]1CCOC[C@@H]1c1ccc(-c2ccc(C#N)s2)cc1
inactive: outcome (HaCat [1]) | outcome (KB-3-1) | max response (NIH3T3) -6.39% | Potency (HACAT [2]) | Potency (C33A) | Potency (CASKI) | Potency (Es-2) | Potency (HeLa) | Potency (Hek293T [3]) | Potency (JEG-3) | Potency (OV90)

C=C(C(=O)OC)C1C(O)CC2(C)C(O)CCC(=O)C2C1O (configuration not stated)
inactive: outcome (HaCat [1]) | max response (KB-3-1) 2.14% | max response (NIH3T3) 3.84% | Potency (HACAT [2]) | Potency (C33A) | Potency (CAOV3) | Potency (CASKI) | Potency (Hek293T [3]) | Potency (JEG-3) | Potency (OV90)

C[C@@H]1CC[C@]2(C(=O)O[C@@H]3O[C@H](CO)[C@@H](O)[C@H](O)[C@H]3O)CC[C@]3(C)C(=CCC4[C@@]5(C)C[C@@H](O)[C@H](O)[C@](C)(C(=O)O)C5CC[C@]43C)[C@@H]2[C@]1(C)O (some centres not stated)
inactive: outcome (HaCat [1]) | max response (KB-3-1) 5.29% | max response (NIH3T3) 0.619% | Potency (HACAT [2]) | Potency (C33A) | Potency (CASKI) | Potency (Es-2) | Potency (HeLa) | Potency (Hek293T [3]) | Potency (JEG-3) | Potency (OV90)

CC(C)c1cccc2c(-c3ccccc3)cc(-c3ccc(-c4ccc(C(=O)O)cc4)[nH]3)nc12
inactive: outcome (HaCat [1]) | max response (KB-3-1) -3.11% | max response (NIH3T3) -3.94% | Potency (HACAT [2]) | Potency (C33A) | Potency (CAOV3) | Potency (Es-2) | Potency (HeLa) | Potency (Hek293T [3]) | Potency (JEG-3) | Potency (OV90)

O=C(O[C@H]1[C@@H]2C=CO[C@@H](O[C@@H]3O[C@H](CO)[C@@H](O)[C@H](O)[C@H]3O)[C@@H]2[C@@]2(CO)O[C@@H]12)c1ccccc1
inactive: outcome (HaCat [1]) | outcome (KB-3-1) | max response (NIH3T3) -6.96% | Potency (HACAT [2]) | Potency (C33A) | Potency (CASKI) | Potency (Es-2) | Potency (HeLa) | Potency (Hek293T [3]) | Potency (JEG-3) | Potency (OV90)

C[C@@H]1O[C@@H](O[C@@H]2[C@@H](O)[C@H](O[C@H]3CC[C@@]4(C)C(CC[C@]5(C)C4CC=C4[C@@H]6CC(C)(C)CC[C@]6(C(=O)O[C@@H]6O[C@H](CO)[C@@H](O)[C@H](O)[C@H]6O)CC[C@]45C)C3(C)C)O[C@H](C(=O)O)[C@H]2O)[C@H](O)[C@H](O)[C@H]1O (some centres not stated)
inactive: outcome (HaCat [1]) | max response (KB-3-1) 4.23% | max response (NIH3T3) 4.82% | outcome (HACAT [2]) inactive [at 9.27 µM] | activity change, negative = cytotoxicity (C33A) -0.88% [at 11.6 µM] | activity change, negative = cytotoxicity (CASKI) 17% [at 11.6 µM] | activity change, negative = cytotoxicity (Es-2) 6.6% [at 11.6 µM] | activity change, negative = cytotoxicity (HeLa) 2.44% [at 11.6 µM] | activity change, negative = cytotoxicity (Hek293T [3]) 5.01% [at 11.6 µM] | activity change, negative = cytotoxicity (JEG-3) 4.87% [at 11.6 µM] | activity change, negative = cytotoxicity (OV90) 3.49% [at 11.6 µM]

C=C1C(O)CC2C(C(=O)O)=COC(O[C@@H]3O[C@H](COC(=O)/C=C/c4ccc(O)cc4)[C@@H](O)[C@H](O)[C@H]3O)C12 (some centres not stated)
inactive: max response (HaCat [1]) -10.4% | outcome (KB-3-1) | max response (NIH3T3) -4.95% | outcome (HEK293T [4]) inactive [at 17.4 µM] | Potency (C33A) | Potency (CAOV3) | Potency (CASKI) | Potency (Es-2) | Potency (HeLa) | Potency (Hek293T [3]) | Potency (JEG-3) | Potency (OV90)
